# Compound activity: PubChem BioAssay, several laboratories
# Sa RN4220 lethal = kills Staphylococcus aureus RN4220; S. aureus RN4220 growth, OD600, 16 h; inhibition, % (concentration not given with the values); 330,000 tested, 0.33% active; in the data active means inhibition above about 85%;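 further: plate controls were untreated cells for no effect and reference antibiotic for full effect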
# PrPC TRFRET = reduces human prion protein on the cell surface | cell surface PrPC, TR-FRET read-out | inhibition, % at 13.8 µM | 370,000 tested, 0.43% active | P04156 | AID 720596; in the data active means inhibition above about 24%; further: 0% = median of the test wells and 100% = reference compound wells
# ugtP null kill = kills S. aureus RN4220 lacking UgtP; S. aureus RN4220 ugtP deletion, OD600 growth, 16 h; growth inhibition, % (concentration not given with the values); 330,000 tested, 0.54% active; AID 1259309; in the data active means growth inhibition above about 68%;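 further: plate controls were untreated wells for no effect and antibiotic for full effect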
# BJeLR viability = kills HRASV12-expressing BJeLR cells; inhibition, % (test concentration not listed); 300,000 tested, 0.17% active; AID 1554; BJeLR (HRASV12) viability, CellTiter-Glo ATP luminescence, 48 h; in the data active means inhibition above about 50%
# Active calls of the source: *; x = no result shown. An excerpt weighted towards active compounds, which were near 0.95% of everything screened.
SMILES,Sa RN4220 lethal,PrPC TRFRET,ugtP null kill,BJeLR viability
O=Cc1ccc(O)c2ncccc12,20,x,15,64*
Cn1c(=O)c2[nH]c(SCC(=O)NCCc3ccc(F)cc3)nc2n(C)c1=O,x,4,x,x
COc1cccc(N2CCN(C(=O)c3ccc(CS(=O)c4ccc(Cl)cc4)o3)CC2)c1 (configuration not stated),0,19,3,4
Cc1ccc(C(=O)CC(=O)c2cccc(F)c2)c(O)c1,88*,8,94*,4
Cc1nnc(SCC2=C(C(=O)O)N3C(=O)C(NC(=O)c4cc(F)c(F)cc4Cl)C3SC2)s1 (configuration not stated),100*,0,100*,4
Cc1ccc(S(=O)(=O)N2C(c3ccc(Cl)c(Cl)c3)CC=C(C(=O)O)C2c2ccc(Cl)cc2)cc1 (configuration not stated),80,-5,90*,x
CN(C)c1ccc(C=NNC(=O)c2ccc3nc[nH]c3c2)cc1,0,x,8,x
COc1ccc(CNC(=O)c2c(C)oc3c2C(=O)c2ccccc2C3=O)cc1,46,13,34,11
O=[N+]([O-])c1cc(C=NNc2ccccn2)ccc1Cl,6,x,7,x
CCCn1c(=O)c(C(=O)NNS(=O)(=O)c2ccc(NC(=O)OC)cc2)c(O)c2ccccc21,97*,2,97*,-6
CCN(CCNS(=O)(=O)c1ccc2[nH]c(=O)sc2c1)c1ccccc1,-14,-1,99*,3
Clc1ccc(CCC(Cn2ccnc2)Sc2c(Cl)cccc2Cl)cc1 (configuration not stated),99*,4,98*,x
O=Nc1c(-c2c(O)[nH]c3cc(Br)ccc23)[nH]c2ccccc12,100*,-50,100*,-4
COC(=O)CSc1nnc(-c2ccc(OC)cc2OC)o1,0,2,7,-5
NC(=O)C1=CC(c2ccc3c(c2)OCO3)CC(OCc2ccc(CO)cc2)O1 (configuration not stated),2,x,0,x
Cc1ccc(-c2nn(-c3ccccc3)cc2CNCc2ccccc2)cc1,61,2,97*,6
C=C1C(=O)OC2CC(C)C3C=CC(=O)[C@@]3(C)C(OC(C)=O)C12 (some centres not stated),12,x,1,x
CC1=C(C(=O)OCc2ccccc2)N2C(=O)[C@@H](NC(=O)COc3ccccc3)[C@H]2SC1,11,-9,8,3
COc1ccc(C2C(O)C(c3c[nH]c4ccccc34)=NN2C(=O)CCl)cc1 (configuration not stated),45,-1,15,100*
O=C(NN=Cc1cccs1)[C@H]1C[C@@H]1c1ccccc1,0,x,-7,x
CC(=NNC(=O)CN1CCN(Cc2ccccc2Cl)CC1)c1cccs1,-2,x,-6,x
CCn1c(=O)c(C(=O)NNS(=O)(=O)c2ccc(NC(=O)OC)cc2)c(O)c2ccccc21,7,3,7,2
NC(=O)COC(=O)c1oc2ccccc2c1CSc1ccc(Cl)cc1,-5,1,96*,-2
O=C(C1=CC(c2ccc(Br)cc2)CC(OCc2ccc(CO)cc2)O1)N1CCOCC1 (configuration not stated),7,x,2,x
Cc1ccc(-c2nn(-c3ccccc3)cc2C=NNC(=O)CSc2nnc(C)n2-c2ccccc2)cc1,-11,x,-14,x
SMILES,Sa RN4220 lethal,PrPC TRFRET,ugtP null kill,BJeLR viability
COc1cccc(NCc2cc(=O)oc3cc(-c4ccccc4)c(O)cc23)c1,x,-16,x,-4
Oc1cc(-c2cccnc2)cc2cccnc12,100*,-11,100*,x
O=C(CSCc1cccc(Br)c1)N=Nc1c(O)[nH]c2ccccc12,8,-10,3,8
CCCOc1c(Cl)cc(C=NO)cc1OCC,-3,x,93*,x
O=c1cc(-c2ccccc2)[nH]n1-c1nc2ccccc2s1,80,0,91*,-1
CCCCN=C[C@]12CCC(O)CC1(O)CCC1[C@@H]2CC[C@]2(C)[C@H](C3C=CC(=O)O3)CCC12O (some centres not stated),5,5,3,68*
CN1CCN(c2cc(-c3cc(O)c4ncccc4c3)ccn2)CC1,3,-17,-6,x
COc1cc(N=Nc2ccc3ccccc3c2)ccc1O,6,-9,94*,3
Cc1nccc2c1[nH]c1ccccc12,5,6,-1,-1
COc1cc(C=NO)ccc1OCc1ccc(Cl)cc1,1,x,22,x
O=C(CCn1nnc2ccccc21)NN=CCc1ccccc1,1,x,2,x
COCCCNC(=O)c1ccc2c3c(onc13)-c1ccccc1C2=O,80,x,18,51*
O=C(O)CCN1C(=O)/C(=C/c2cn(-c3ccccc3)nc2-c2cccs2)SC1=S,38,-2,93*,x
